Results as given in PubChem BioAssay AID1159580 (chemical genetic matrix, 2015).
Among all 5,500 compounds or so, about 2,000 (36%) were called active. Roughly 18% stayed inconclusive and do not appear here. Rule as the data show it: active = normalized growth mostly below about 0.91 (no sharp cut-off); inconclusive = no clear call, values can overlap the other calls; inactive = mostly above about 0.92. The list shows a part of the results.

Assay: chemical genetic growth profiling, strain panel (AID 1159580);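 also: tested at 20 µM; growth read once vehicle control cultures reached saturation at 30 °C; 1 = growth at the plate median or of vehicle wells; lower values mean less growth of the strain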
Details: S. cerevisiae deletion strains, growth OD

Measured: normalized growth

CC(=O)O[C@@H]1CC2C(C)(C)[C@H](O)C[C@H](O)[C@]2(C)C2CC[C@@]3(C)C(=CC(=O)O[C@H]3c3ccoc3)[C@@]21C (stereo not given in full)
inactive: locus YAL021C, strain ccr4, active compounds read low 0.977 | locus YAL026C, strain drs2, active compounds read low 0.988 | locus YAL030W, strain snc1, active compounds read low 1 | locus YBL061C, strain skt5, active compounds read low 1 | locus YBR009C, strain hhf1, active compounds read low 1.02 | locus YBR023C, strain chs3, active compounds read low 0.991 | locus YBR171W, strain sec66, active compounds read low 1.01 | locus YBR231C, strain swc5, active compounds read low 1 | locus YBR279W, strain paf1, active compounds read low 0.979 | locus YCL011C, strain gbp2, active compounds read low 0.969 | locus YCL016C, strain dcc1, active compounds read low 0.973 | locus YCL069W, strain vba3, active compounds read low 0.99 | locus YCR088W, strain abp1, active compounds read low 0.992 | locus YDL005C, strain med2, active compounds read low 0.981 | locus YDL040C, strain nat1, active compounds read low 0.99 | locus YDR001C, strain nth1, active compounds read low 0.979 | locus YDR069C, strain doa4, active compounds read low 0.983 | locus YDR137W, strain rgp1, active compounds read low 0.981 | locus YDR159W, strain sac3, active compounds read low 0.978 | locus YDR195W, strain ref2 0.989 | locus YDR297W, strain sur2, active compounds read low 0.98 | locus YDR334W, strain swr1, active compounds read low 0.977 | locus YDR335W, strain msn5, active compounds read low 0.973 | locus YDR392W, strain spt3, active compounds read low 0.914 | locus YEL003W, strain gim4, active compounds read low 1.01 | locus YEL037C, strain rad23, active compounds read low 0.99 | locus YEL061C, strain CIN8 (second series), active compounds read low 0.995 | locus YER015W, strain faa2, active compounds read low 0.976 | locus YER016W, strain bim1, active compounds read low 1.01 | locus YER111C, strain swi4, active compounds read low 0.978 | locus YER155C, strain BEM2 (second series), active compounds read low 1.04 | locus YFR010W, strain ubp6, active compounds read low 1.02 | locus YGL167C, strain pmr1, active compounds read low 0.991 | locus YGL173C, strain kem1, active compounds read low 1.05 | locus YGL227W, strain vid30, active compounds read low 0.986 | locus YGL240W, strain doc1, active compounds read low 1.03 | locus YGL253W, strain hxk2, active compounds read low 0.941 | locus YHR013C, strain ard1, active compounds read low 0.952 | locus YHR027C, strain rpn1, active compounds read low 0.979 | locus YHR142W, strain chs7, active compounds read low 0.945 | locus YJL092W, strain hpr5, active compounds read low 0.985 | locus YJL095W, strain BCK1 (second series), active compounds read low 0.991 | locus YJL115W, strain asf1, active compounds read low 0.963 | locus YJL129C, strain trk1, active compounds read low 0.994 | locus YJL154C, strain vps35, active compounds read low 0.981 | locus YJL164C, strain tpk1, active compounds read low 0.992 | locus YJL166W, strain qcr8, active compounds read low 1.02 | locus YKL160W, strain elf1, active compounds read low 0.981 | locus YKR026C, strain gcn3, active compounds read low 0.989 | locus YKR091W, strain srl3, active compounds read low 0.976 | locus YLL001W, strain dnm1, active compounds read low 0.998 | locus YLL026W, active compounds read low 0.996 | locus YLL041C, strain sdh2, active compounds read low 0.984 | locus YLR027C, strain aat2, active compounds read low 1.01 | locus YLR221C, strain rsa3, active compounds read low 1.03 | locus YLR258W, strain gsy2, active compounds read low 0.974 | locus YLR262C, strain YPT6 (second series), active compounds read low 0.967 | locus YLR320W, strain mms22, active compounds read low 1.02 | locus YLR342W, strain FKS1, active compounds read low 0.991 | locus YLR357W, strain rsc2, active compounds read low 0.984 | locus YLR370C, strain arc18, active compounds read low 0.983 | locus YLR384C, strain iki3, active compounds read low 0.978 | locus YML120C, strain ndi1, active compounds read low 1.01 | locus YMR058W, strain fet3, active compounds read low 1 | locus YMR125W, strain sto1, active compounds read low 0.991 | locus YMR129W, active compounds read low 0.972 | locus YMR205C, strain PFK2, active compounds read low 1.04 | locus YMR231W, strain pep5, active compounds read low 1 | locus YNL071W, strain lat1, active compounds read low 1 | locus YNL209W, strain ssb2, active compounds read low 0.968 | locus YNL248C, strain rpa49, active compounds read low 0.967 | locus YNL322C, strain KRE1 (second series), active compounds read low 1.01 | locus YNR049C, strain mso1, active compounds read low 0.961 | locus YOR001W, strain rrp6, active compounds read low 1.03 | locus YOR070C, strain gyp1, active compounds read low 0.989 | locus YOR080W, strain dia2, active compounds read low 0.986 | locus YOR083W, strain WHI5, active compounds read low 0.954 | locus YOR106W, strain vam3, active compounds read low 0.946 | locus YOR265W, strain rbl2, active compounds read low 0.991 | locus YOR270C, strain vph1, active compounds read low 0.926 | locus YOR290C, strain snf2, active compounds read low 0.942 | locus YPL051W, strain arl3, active compounds read low 0.994 | locus YPL078C, strain atp4, active compounds read low 0.988 | locus YPL106C, strain sse1, active compounds read low 0.975 | locus YPL240C, strain hsp82, active compounds read low 0.994
